Consider 1 sequence from paper PMC7862700, “An all-to-all approach to the identification of sequence-specific readers for epigenetic DNA modifications on cytosine”.

What all share (assay): DAPPL (digital affinity profiling via proximity ligation, sequencing); 10 mM Tris-HCl pH 7.5, 50 mM NaCl, 1 mM DTT, 4% glycerol, room temperature, 30 min; GST-TFs on glutathione beads, 16-mer random dsDNA library, 0.1% formaldehyde crosslink after washing; high values mean tight binding
Test [1] has as its target T1, FEV (Homo sapiens, UniProt Q99581 1-238).
T1 sequence: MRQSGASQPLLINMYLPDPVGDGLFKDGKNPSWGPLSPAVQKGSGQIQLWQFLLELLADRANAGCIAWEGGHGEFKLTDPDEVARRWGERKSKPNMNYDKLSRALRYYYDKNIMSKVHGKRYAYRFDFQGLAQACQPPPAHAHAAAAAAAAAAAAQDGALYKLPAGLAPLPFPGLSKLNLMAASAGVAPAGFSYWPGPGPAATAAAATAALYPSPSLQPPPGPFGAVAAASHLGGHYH
The note with it: protein: recombinant; tags: N-terminal GST; dsDNA, one strand shown. Put shortly:
(§1)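 Binding signal is each hexamer's read frequency for a factor divided by its frequency in the tag-only sample. The factors were GST-fused human transcription factors from yeast, captured on glutathione beads, DNA-barcoded and pooled with that sample. Pools were incubated with 200 nmole of a random double-stranded 16-mer DNA library in Tris/NaCl/DTT/glycerol buffer at room temperature for 30 min, then washed, crosslinked with 0.1% formaldehyde, proximity-ligated with BsaI/T4 ligase (1 h, 37 °C), PCR-amplified and sequenced on an Illumina NextSeq500.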

Test [2] deals with ETV5 (Homo sapiens, UniProt P41161 1-510). As to conditions: protein: recombinant; tags: N-terminal GST; dsDNA, one strand shown. Put shortly:
as §1

Test [3] concerns the target HSF1 (Homo sapiens, UniProt Q00613 1-529). As to conditions: protein: recombinant; tags: N-terminal GST; chain copies: 3; dsDNA, one strand shown. Put shortly: as §1
In test [4] the target is T2, SPIC (Homo sapiens, UniProt Q8N5J4 1-248).
T2 sequence: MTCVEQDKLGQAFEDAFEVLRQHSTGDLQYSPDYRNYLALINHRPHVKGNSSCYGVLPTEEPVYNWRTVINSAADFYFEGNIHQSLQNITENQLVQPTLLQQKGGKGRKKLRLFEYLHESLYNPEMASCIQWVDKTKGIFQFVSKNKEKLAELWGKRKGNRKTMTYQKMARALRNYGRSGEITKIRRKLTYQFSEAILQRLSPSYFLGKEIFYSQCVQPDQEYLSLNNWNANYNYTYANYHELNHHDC
As to conditions: protein: recombinant; tags: N-terminal GST; dsDNA, one strand shown. A digest of the protocol:
as §1

The target of test [5] is ELF4 (Homo sapiens, UniProt Q99607 1-663). The note with it: protein: recombinant; tags: N-terminal GST; dsDNA, one strand shown. A digest of the protocol: as §1
The target of test [6] is T3, ELK4 (Homo sapiens, UniProt P28324-2 1-405).
T3 sequence: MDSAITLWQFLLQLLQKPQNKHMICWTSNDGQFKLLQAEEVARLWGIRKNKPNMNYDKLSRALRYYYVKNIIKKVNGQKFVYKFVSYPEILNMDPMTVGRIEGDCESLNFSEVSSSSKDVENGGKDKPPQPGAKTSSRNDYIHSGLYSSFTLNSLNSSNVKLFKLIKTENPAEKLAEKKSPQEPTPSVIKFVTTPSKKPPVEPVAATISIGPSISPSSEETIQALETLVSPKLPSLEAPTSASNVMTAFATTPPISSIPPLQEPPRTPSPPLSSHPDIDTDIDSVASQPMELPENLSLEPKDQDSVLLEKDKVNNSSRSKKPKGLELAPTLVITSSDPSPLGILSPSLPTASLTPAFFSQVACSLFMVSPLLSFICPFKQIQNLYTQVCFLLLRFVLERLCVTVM
As to conditions: protein: recombinant; tags: N-terminal GST; dsDNA, one strand shown. A digest of the protocol:
as §1

Test [7] has as its target T4, ETV2 (Homo sapiens, UniProt O00321 1-342).
T4 sequence: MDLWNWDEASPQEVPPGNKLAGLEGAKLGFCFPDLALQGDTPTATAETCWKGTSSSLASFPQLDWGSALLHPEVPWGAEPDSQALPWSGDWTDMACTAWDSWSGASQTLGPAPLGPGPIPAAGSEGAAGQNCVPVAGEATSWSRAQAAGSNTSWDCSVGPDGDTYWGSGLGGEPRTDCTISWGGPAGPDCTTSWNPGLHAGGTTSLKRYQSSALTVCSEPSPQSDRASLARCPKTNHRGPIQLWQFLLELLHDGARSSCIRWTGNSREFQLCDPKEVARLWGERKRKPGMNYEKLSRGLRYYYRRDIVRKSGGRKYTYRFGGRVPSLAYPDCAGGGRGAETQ
As to conditions: protein: recombinant; tags: N-terminal GST; dsDNA, one strand shown. A digest of the protocol:
as §1

Test [8] addresses T5, ELF3 (Homo sapiens, UniProt P78545 1-371).
T5 sequence: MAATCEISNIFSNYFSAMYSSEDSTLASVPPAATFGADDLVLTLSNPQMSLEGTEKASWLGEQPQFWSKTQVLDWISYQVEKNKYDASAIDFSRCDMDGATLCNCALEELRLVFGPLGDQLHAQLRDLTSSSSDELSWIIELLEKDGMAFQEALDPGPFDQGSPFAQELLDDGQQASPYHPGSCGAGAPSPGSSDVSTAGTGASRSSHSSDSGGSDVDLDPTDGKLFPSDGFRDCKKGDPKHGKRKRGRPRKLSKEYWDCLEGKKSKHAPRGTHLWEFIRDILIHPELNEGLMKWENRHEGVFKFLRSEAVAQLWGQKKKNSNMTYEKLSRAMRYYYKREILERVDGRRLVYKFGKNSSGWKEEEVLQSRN
As to conditions: protein: recombinant; tags: N-terminal GST; dsDNA, one strand shown. Put shortly: as §1

Test [9] concerns the target CRX (Homo sapiens, UniProt O43186 1-299). As to conditions: protein: recombinant; tags: N-terminal GST; dsDNA, one strand shown. Put shortly: as §1
The target in test [10] is ETV1 (Homo sapiens, UniProt P50549 1-477). The note with it: protein: recombinant; tags: N-terminal GST; dsDNA, one strand shown. Put shortly: as §1
For test [11], the target named is T6, ERF (Homo sapiens, UniProt P50548 1-548).
T6 sequence: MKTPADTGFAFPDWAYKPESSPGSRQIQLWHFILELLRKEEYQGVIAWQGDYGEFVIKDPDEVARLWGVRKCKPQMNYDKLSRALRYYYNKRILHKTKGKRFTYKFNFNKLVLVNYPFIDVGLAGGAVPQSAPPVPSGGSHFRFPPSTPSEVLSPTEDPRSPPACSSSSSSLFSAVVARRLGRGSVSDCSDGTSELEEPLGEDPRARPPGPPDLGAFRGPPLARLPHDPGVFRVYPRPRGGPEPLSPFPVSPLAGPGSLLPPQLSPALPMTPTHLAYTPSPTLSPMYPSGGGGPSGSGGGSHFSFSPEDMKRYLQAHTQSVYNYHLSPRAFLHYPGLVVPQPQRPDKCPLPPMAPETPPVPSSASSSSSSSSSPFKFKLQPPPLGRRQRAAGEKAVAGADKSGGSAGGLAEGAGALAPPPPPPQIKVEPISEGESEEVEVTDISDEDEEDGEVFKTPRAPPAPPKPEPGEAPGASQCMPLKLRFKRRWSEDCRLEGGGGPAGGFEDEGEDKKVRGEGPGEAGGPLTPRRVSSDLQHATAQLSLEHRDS
As to conditions: protein: recombinant; tags: N-terminal GST; dsDNA, one strand shown. Put shortly:
as §1

Test [12] deals with T7, ETV3L (Homo sapiens, UniProt Q6ZN32 1-361).
T7 sequence: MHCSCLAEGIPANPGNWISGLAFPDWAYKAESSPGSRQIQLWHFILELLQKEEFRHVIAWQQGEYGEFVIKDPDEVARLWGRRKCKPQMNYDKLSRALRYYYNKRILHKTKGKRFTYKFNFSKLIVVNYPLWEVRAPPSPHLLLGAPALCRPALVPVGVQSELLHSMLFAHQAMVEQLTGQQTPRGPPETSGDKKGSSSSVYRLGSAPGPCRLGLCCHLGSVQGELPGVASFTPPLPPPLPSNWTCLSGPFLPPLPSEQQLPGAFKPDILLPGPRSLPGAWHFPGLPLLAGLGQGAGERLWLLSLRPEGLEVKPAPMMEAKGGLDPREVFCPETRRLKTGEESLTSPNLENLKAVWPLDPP
The note with it: protein: recombinant; tags: N-terminal GST; dsDNA, one strand shown. Put shortly:
as §1

Test [13] has as its target T8, ETS2 (Homo sapiens, UniProt P15036 1-469).
T8 sequence: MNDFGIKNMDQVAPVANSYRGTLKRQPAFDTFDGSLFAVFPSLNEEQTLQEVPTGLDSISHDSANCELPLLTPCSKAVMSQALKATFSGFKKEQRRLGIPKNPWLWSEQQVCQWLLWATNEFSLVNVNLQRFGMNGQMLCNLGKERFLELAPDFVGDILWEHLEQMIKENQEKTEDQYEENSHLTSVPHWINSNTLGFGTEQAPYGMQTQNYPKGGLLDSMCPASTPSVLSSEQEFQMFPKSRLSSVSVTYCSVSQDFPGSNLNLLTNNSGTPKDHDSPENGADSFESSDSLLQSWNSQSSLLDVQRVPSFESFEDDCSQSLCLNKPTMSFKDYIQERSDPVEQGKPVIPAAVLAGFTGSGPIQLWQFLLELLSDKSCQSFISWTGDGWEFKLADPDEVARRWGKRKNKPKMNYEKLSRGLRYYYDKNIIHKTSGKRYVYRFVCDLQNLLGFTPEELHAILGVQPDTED
The note with it: protein: recombinant; tags: N-terminal GST; dsDNA, one strand shown. Put shortly: as §1

For test [14], the target named is T9, SPDEF (Homo sapiens, UniProt O95238 1-335).
T9 sequence: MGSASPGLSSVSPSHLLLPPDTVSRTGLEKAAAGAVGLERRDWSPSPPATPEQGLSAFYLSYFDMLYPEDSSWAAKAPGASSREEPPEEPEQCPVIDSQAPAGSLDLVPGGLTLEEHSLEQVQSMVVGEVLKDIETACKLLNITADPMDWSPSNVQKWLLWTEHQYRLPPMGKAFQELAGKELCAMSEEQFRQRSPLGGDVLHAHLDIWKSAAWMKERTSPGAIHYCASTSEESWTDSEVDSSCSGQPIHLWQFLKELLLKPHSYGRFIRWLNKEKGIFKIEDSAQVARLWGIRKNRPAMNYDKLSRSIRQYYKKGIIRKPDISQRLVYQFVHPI
As to conditions: protein: recombinant; tags: N-terminal GST; dsDNA, one strand shown. Put shortly: as §1

Test [15] deals with T10, ETV7 (Homo sapiens, UniProt Q9Y603 1-341).
T10 sequence: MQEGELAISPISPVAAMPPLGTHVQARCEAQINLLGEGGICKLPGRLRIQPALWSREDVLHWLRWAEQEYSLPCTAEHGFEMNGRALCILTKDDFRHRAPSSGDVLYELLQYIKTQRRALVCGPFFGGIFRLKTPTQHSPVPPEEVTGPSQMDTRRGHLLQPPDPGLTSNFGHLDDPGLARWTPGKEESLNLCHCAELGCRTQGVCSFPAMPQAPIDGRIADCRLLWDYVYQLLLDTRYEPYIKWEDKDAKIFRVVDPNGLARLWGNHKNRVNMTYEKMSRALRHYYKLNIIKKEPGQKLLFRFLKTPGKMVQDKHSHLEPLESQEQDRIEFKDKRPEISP
The note with it: protein: recombinant; tags: N-terminal GST; dsDNA, one strand shown. Put shortly:
as §1

In test [16] the target is T11, ELF5 (Homo sapiens, UniProt Q9UKW6-2 1-255).
T11 sequence: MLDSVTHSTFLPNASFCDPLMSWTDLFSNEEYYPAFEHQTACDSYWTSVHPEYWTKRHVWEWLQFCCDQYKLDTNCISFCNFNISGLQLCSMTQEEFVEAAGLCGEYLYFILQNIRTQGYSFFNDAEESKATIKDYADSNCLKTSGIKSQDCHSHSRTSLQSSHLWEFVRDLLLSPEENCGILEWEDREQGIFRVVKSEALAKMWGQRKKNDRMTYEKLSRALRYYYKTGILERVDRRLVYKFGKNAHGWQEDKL
As to conditions: protein: recombinant; tags: N-terminal GST; dsDNA, one strand shown. A digest of the protocol: as §1

The target in test [17] is T12, ETV3 (Homo sapiens, UniProt P41162-2 1-143).
T12 sequence: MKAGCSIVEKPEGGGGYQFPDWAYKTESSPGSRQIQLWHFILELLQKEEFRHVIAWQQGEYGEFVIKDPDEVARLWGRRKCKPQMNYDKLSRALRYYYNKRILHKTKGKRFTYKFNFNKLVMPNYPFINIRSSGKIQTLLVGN
The note with it: protein: recombinant; tags: N-terminal GST; dsDNA, one strand shown. Put shortly: as §1

In test [18] the target is ETV6 (Homo sapiens, UniProt P41212 1-452). As to conditions: protein: recombinant; tags: N-terminal GST; dsDNA, one strand shown. A digest of the protocol: as §1
Chain of ETV6 (P41212 whole entry): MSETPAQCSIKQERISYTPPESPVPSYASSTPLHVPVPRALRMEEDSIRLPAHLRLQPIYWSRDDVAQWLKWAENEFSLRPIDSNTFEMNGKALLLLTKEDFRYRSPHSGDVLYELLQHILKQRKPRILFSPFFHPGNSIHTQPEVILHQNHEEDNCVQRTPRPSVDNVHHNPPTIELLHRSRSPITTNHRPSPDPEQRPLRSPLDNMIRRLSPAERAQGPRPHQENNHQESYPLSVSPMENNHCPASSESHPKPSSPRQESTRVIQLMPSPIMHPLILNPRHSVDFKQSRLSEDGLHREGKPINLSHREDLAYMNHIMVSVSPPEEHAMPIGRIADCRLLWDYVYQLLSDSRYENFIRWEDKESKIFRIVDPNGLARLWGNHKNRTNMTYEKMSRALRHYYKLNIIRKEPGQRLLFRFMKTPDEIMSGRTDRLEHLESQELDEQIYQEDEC

Chain of CRX (O43186 whole entry): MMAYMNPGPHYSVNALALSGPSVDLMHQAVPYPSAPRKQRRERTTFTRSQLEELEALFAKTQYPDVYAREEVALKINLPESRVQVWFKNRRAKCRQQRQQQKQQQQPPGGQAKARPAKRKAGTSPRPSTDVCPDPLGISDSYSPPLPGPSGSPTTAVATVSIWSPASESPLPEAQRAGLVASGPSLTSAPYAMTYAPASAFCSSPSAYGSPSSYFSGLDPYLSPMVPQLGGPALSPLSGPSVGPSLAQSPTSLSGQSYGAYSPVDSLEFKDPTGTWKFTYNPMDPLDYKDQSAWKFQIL
Chain of ETV1 (P50549 whole entry): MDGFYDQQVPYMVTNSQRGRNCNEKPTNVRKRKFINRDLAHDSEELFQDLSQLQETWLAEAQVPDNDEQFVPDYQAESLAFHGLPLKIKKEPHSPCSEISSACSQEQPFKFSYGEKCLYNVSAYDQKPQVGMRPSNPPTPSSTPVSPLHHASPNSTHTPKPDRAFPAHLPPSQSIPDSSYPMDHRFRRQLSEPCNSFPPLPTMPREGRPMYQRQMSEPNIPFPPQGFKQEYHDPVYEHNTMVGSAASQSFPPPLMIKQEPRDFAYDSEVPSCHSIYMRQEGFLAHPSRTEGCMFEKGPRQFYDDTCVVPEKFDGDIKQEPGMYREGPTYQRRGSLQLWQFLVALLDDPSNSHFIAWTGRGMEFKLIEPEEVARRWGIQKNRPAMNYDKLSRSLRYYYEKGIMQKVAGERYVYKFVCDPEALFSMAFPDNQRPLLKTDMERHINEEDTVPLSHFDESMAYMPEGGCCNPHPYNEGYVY
Chain of HSF1 (Q00613 whole entry): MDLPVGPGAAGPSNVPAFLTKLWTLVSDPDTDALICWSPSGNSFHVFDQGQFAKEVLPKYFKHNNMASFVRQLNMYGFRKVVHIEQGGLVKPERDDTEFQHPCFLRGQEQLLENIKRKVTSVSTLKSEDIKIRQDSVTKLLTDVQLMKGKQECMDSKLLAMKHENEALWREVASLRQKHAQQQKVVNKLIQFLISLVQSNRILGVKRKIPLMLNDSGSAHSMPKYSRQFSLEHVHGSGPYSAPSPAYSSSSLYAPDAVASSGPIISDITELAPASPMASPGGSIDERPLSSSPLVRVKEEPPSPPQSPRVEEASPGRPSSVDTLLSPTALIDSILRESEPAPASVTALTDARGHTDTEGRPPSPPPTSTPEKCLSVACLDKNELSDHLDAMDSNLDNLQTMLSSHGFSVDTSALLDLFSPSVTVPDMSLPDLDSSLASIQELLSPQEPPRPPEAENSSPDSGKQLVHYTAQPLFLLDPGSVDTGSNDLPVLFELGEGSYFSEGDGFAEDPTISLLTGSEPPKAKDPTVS
Chain of ELF4 (Q99607 whole entry): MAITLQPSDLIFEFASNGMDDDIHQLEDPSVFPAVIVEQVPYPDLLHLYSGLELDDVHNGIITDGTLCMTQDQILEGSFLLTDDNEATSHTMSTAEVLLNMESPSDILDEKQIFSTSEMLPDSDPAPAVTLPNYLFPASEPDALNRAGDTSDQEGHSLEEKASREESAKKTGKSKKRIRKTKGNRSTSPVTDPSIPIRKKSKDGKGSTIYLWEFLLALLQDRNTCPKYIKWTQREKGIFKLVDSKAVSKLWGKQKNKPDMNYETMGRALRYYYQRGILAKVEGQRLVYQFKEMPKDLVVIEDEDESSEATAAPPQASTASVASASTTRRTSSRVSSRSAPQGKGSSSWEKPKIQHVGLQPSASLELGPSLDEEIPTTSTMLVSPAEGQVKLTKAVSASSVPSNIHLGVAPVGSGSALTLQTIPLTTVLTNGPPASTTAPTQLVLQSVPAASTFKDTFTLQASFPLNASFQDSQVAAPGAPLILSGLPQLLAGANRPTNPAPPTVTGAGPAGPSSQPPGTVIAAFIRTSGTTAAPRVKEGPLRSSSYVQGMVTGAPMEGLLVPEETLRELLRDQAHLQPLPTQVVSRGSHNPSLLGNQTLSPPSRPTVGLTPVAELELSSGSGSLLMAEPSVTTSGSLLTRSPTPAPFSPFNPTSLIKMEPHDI
Chain of ETV5 (P41161 whole entry): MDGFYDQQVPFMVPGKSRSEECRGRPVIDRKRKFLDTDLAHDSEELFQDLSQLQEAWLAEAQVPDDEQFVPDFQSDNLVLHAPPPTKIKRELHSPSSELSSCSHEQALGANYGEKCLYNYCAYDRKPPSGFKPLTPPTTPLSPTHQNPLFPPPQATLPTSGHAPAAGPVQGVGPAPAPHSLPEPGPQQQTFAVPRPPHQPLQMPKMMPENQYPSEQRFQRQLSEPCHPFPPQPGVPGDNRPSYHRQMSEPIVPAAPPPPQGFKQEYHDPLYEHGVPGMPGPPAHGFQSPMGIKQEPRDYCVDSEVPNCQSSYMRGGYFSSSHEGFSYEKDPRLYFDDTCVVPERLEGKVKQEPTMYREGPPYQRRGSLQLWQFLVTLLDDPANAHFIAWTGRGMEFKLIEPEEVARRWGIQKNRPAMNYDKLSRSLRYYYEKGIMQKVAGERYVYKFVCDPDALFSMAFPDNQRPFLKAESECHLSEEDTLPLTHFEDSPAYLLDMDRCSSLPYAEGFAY

For CTGCAT, the binding signal in test [1] was 1.54 fold enrichment (6-mer frequency, TF over GST control); in test [2] it was 1.46 fold enrichment (6-mer frequency, TF over GST control); in test [3] it was 1.12 fold enrichment (6-mer frequency, TF over GST control); in test [4], 1.32 fold enrichment (6-mer frequency, TF over GST control); in test [5] it was 1.43 fold enrichment (6-mer frequency, TF over GST control); in test [6], 1.39 fold enrichment (6-mer frequency, TF over GST control). Besides, the binding signal was 1.28 fold enrichment (6-mer frequency, TF over GST control) in test [7]; 1.4 fold enrichment (6-mer frequency, TF over GST control) in [8]; 1.12 fold enrichment (6-mer frequency, TF over GST control) in test [9]; 1.29 fold enrichment (6-mer frequency, TF over GST control) in test [10]; 1.38 fold enrichment (6-mer frequency, TF over GST control) in test [11]; 1.66 fold enrichment (6-mer frequency, TF over GST control) in test [12]. Further, the binding signal in [13] was 1.4 fold enrichment (6-mer frequency, TF over GST control); in [14] it was 1.57 fold enrichment (6-mer frequency, TF over GST control); in test [15], 1.41 fold enrichment (6-mer frequency, TF over GST control); in test [16], 1.29 fold enrichment (6-mer frequency, TF over GST control); in [17], 1.24 fold enrichment (6-mer frequency, TF over GST control); in [18] it was 1.25 fold enrichment (6-mer frequency, TF over GST control).
